Test results from PubChem BioAssay AID1345083 (National Center for Advancing Translational Sciences (NCATS), 2018).
In all, about 94,000 compounds went through this assay and about 6,200 (6.6%) were called active. About 31% were inconclusive and are not listed. Only a selection was taken, and actives are over-represented in it overall. Values without a mark were called inactive. Calls follow the shape of the dose curve; as a rule, active = well fitted inhibition curve with a large enough effect; inconclusive = small, poorly fitted or top-dose-only effect; inactive = flat fitted curve, though single readings scatter.

assay: Cytotoxic Profiling in HEK 293 Cell Line of Diverse Libraries Using Quantitative High-Throughput Screening; settings: HEK 293 viability, ATP luminescence (CellTiter-Glo), 48-72 h; series mostly up to 115 µM; activity change, negative = cytotoxicity: at the top concentration; also: nearly all actives have a fitted effect of over 60% in size
In short: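 HEK 293 seeded at 250 cells/well receive compound via pintool. After 48 or 72 hr at 37 degree Celsius, 5% CO2 and 95% humidity, CellTiter-Glo is dispensed and luminescence read following 10 min at room temperature.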
% is scaled to controls: 0 for no effect and ±100 for the full control effect; potency is read from the fitted curve at half-maximal effect.

| SMILES | activity change, negative = cytotoxicity | Potency | outcome |
| --- | --- | --- | --- |
| Cc1nn(-c2ccc(C(C)C)cc2)c(C)c1[C@@H]1C=C[C@@H](NC(=O)Nc2ccccc2)C1 | – | 39.8 µM (active) | – |
| CC(=O)N1CCOc2ccc(CCC(=O)NCc3nc4ccccc4n3C)cc2C1 | -7.53% | – | – |
| c1c[nH]c(CNC[C@H]2Cn3ccnc3CO2)n1 | -7.47% [at 230 µM] | – | – |
| CN(Cc1cccnc1)C(=O)CCC[C@@H]1[C@H]2CCCN3CCC[C@@H](CN1C(=O)c1cccnc1)[C@@H]23 | -1.49% | – | – |
| CN1CCC(C(=O)N2CC(F)(F)C[C@H]2c2nc(C3CC3)no2)CC1 | 1.09% | – | – |
| Cc1cc(C)n(CC(=O)N2CCC3(CC2)NCCc2c3[nH]c3ccccc23)n1 | -4.91% | – | – |
| COCc1nc2nccc(-c3ccccc3)n2n1 | – | – | inactive |
| CN(C)CC1(O)CCC2(CCN(C(=O)c3ccc4ccccc4n3)CC2)CC1 | -3.02% | – | – |
| O=C(O)CCNC(=O)Cn1nc2c(cc1=O)CCCCC2 | 7.02% | – | – |
| COc1ccc(CCNC(=O)c2nnn3cc(-c4ccccc4)[nH]c(=O)c23)cc1OC | 1.64% | – | – |
| COCCNC(=O)CN1C(=O)NC2(CCC(C(C)(C)C)CC2)C1=O (centres undefined) | -19.9% | – | – |
| O=[N+]([O-])c1cccc(-c2noc([C@@H]3C[C@@H](O)CN3Cc3cccnc3)n2)c1 | -20% [at 172 µM] | – | – |
| O=C(c1ccccn1)N1CCCC(c2nc(CCOCC3CCOCC3)no2)C1 (centres undefined) | -18.8% | – | – |
| Cc1nc(CCNC(=O)NC2CCCC2)no1 | – | – | inactive |
| COCC(=O)N(C1CCOCC1)C1CCN(S(=O)(=O)c2ccc(F)c(F)c2)CC1 | -11% | – | – |
| Cc1ccc(N2Cc3c(NC4CCCCC4)ncnc3N(C)CC2=O)cc1 | -23.9% | – | – |
| CN(Cc1csc(-c2ccccc2)n1)c1cc(C2CC(O)C2)nc(N)n1 (centres undefined) | – | 25.1 µM (active) | – |
| O=C(CC1CCCCC1)Nc1ccc(-c2nnc3n2CCCC3)cc1 | -3.57% | – | – |
| Cc1cnc(C2CCC2)n1CC1CCN(C(=O)c2ccncc2)C1 (centres undefined) | 0.823% | – | – |
| O=C([C@@H]1C[C@H](F)CN1C(=O)Nc1ccccc1)N1CCCCC1 | 0.832% | – | – |
| CCC(c1ccccn1)N(C)C(=O)c1cc(COc2ccccc2)[nH]n1 (centres undefined) | -18.1% | – | – |
| CCC(CC)C(=O)N1CCC(N2CCCC(C(=O)NCc3ccccc3)C2)CC1 (centres undefined) | -6.43% | – | – |

| SMILES | activity change, negative = cytotoxicity | Potency | outcome |
| --- | --- | --- | --- |
| O=[N+]([O-])c1cccc(-c2noc([C@@H]3C[C@@H](O)CN3Cc3cccc(OC(F)(F)F)c3)n2)c1 | -23.7% | – | – |
| COc1ccccc1NC(=O)N1CCC2(CCNC(=O)CC2)CC1 | -2.63% | – | – |
| COC(=O)N1CCCC(C(=O)N2CCC3(CC2)CC(=O)Nc2ccccc2O3)C1 (centres undefined) | -25.2% | – | – |
| CC(C)C1=NOC2(CCN(C3CCCCC3)CC2)C1 | 4.53% [at 172 µM] | – | – |
| CC(C)N1CCC(OCCCNC(=O)C2Cn3cccc3C(=O)N2)CC1 (centres undefined) | 2.23% | – | – |
| CCN(CCn1cccn1)Cc1cnc(S(=O)(=O)Cc2ccccc2)n1CC(C)C | -18.6% | – | – |
| CC1=C[C@@H](CN(CC2CC2)CC2CC2)[C@H](C(C)C)C[C@H]1Cc1nc2c(C)cccc2[nH]1 | – | 89.1 µM (active) | – |
| CC(C)N1Cc2cc(C(=O)Nc3cccc4c3CCCC4)sc2C1 | – | 28.2 µM (active) | – |
| CCc1nc(-c2c3n(c(=O)n(CC(=O)Nc4cccc(Cl)c4C)c2=O)CCCC3)no1 | 16% | – | – |
| O=C1Cc2c(-c3ccc(Oc4ccccc4)cc3)n[nH]c2CN1CCc1ccncc1 | – | 79.4 µM (active) | – |
| Cc1cc(C(=O)NCC2Cn3cccc3C(=O)N2CC(C)C)n(C)n1 (centres undefined) | -0.276% | – | – |
| O=C(c1ccc2nnc(C3CC3)n2c1)N1CCOCC1 | 0.449% [at 172 µM] | – | – |
| COc1ccc(-n2nc(-c3ccccc3)n(CC(=O)N(C)CC(C)C)c2=O)cc1 | – | – | inactive |
| CC1(C(=O)N2CCN(Cc3ccccc3)CC2)CCOCC1 | -6.51% [at 172 µM] | – | – |
| N#Cc1cccc(-c2c(C(=O)NCc3ccc(F)cc3)nc3sccn23)c1 | -4.66% [at 172 µM] | – | – |
| COc1ccc(-c2nc(C(C)C)nc3c2CCN([S+](=O)([O-])c2cccc(C(F)(F)F)c2)CC3)cc1 | – | 39.8 µM (active) | – |
| CNC(=O)[C@@H]1CN(Cc2cccc(OC)c2)C[C@H]1CO | -2.57% | – | – |
| CCOCC(=O)N1CC(c2nc(CCOc3cccc(C)c3)no2)C1 | -25.3% | – | – |
| CC1=NOC2(CCN(Cc3ccncc3)CC2)C1 | – | – | inactive |
| O=C(NC1CCCN(c2ccc3nnc(C4CC4)n3n2)C1)c1ccccn1 (centres undefined) | 1.46% | – | – |
| CCNC(=O)C1C(c2cccc(NC(=O)c3cccc(C)c3)c2)OC(=O)N1Cc1cccc(Cl)c1 (centres undefined) | – | 28.2 µM (active) | – |
| CN(Cc1ccccc1)Cc1ccc(F)cc1 | – | – | inactive |

| SMILES | activity change, negative = cytotoxicity | Potency | outcome |
| --- | --- | --- | --- |
| COC(=O)NC1CCCN(c2ccc3nnc(C)n3n2)C1 (centres undefined) | – | – | inactive |
| COc1ccc(CCC(=O)N2C[C@@H](Oc3ccccc3)C[C@H]2C(=O)N2CCOCC2)cc1 | -0.714% | – | – |
| O=C1NCCCCCN(Cc2cccnc2)[C@@H]2CN(C(=O)C3CCCCC3)CC[C@@H]12 | -21.9% | – | – |
| c1coc(-c2ccnc3nc(C4CC4)nn23)c1 | -5.45% | – | – |
| Cc1cc2nc3n(c(=O)c2n1CC(=O)NC1CCCCC1)CCCC3 | 8.3% | – | – |
| COc1cccc(-c2cc(C(=O)N3CCN(C(C)=O)CC3)c3cnn(C)c3n2)c1 | -18.6% | – | – |
| Cc1cc(=O)n(CC(=O)N2C[C@H](CO)C[C@H](CN(C)C)C2)nc1C | -2.93% | – | – |
| Cc1nc(CCNS(=O)(=O)c2cccnc2)no1 | -4.92% | – | – |
| COCCC(=O)N1C[C@@H](COC)[C@H](c2nc(C)no2)C1 | – | – | inactive |
| CCOCC(=O)N[C@@H]1c2ccccc2C2(CCNCC2)[C@H]1OC | – | – | inactive |
| O=C(Cc1cccn1-c1ccccc1)N1CCOCC1 | 8.81% | – | – |
| COc1ccccc1N1CCN(C(=O)Cn2c(N3CCc4ccccc4C3)nc(C)cc2=O)CC1 | – | 35.5 µM (active) | – |
| Cc1ccc(Nc2ccnc(N3CCCC3C(=O)N3CCC(Cc4ccccc4)CC3)n2)cc1 (centres undefined) | – | 14.1 µM (active) | – |
| c1ccc(CO[C@@H]2CO[C@H]3[C@@H]2OC[C@@H]3n2nnnc2SCc2ccco2)cc1 | – | 89.1 µM (active) | – |
| NC(=O)c1ccc(OC2CCN(C(=O)c3ccc(F)cc3)CC2)nc1 | -29.6% | – | – |
| O=[S+]1([O-])NCC2(CCN(CC3CC3)CC2)Oc2ncccc21 | – | – | inactive |
| O=C1N[C@H](CC(=O)N2CCN(Cc3ccccc3)CC2)C(=O)Nc2ccccc21 | – | – | inactive |
| COCCCNc1cc(-c2ccsc2)nc2c(C)noc12 | -25.3% [at 172 µM] | – | – |
| CN(CCCNC1CCC2(CCNCC2)CC1)c1ccccc1 | – | 79.4 µM (active) | – |
| Cc1ccccc1NC(=O)CN1C(=O)NC(c2ccccc2Cl)C2=C1COC2=O (centres undefined) | -0.401% | – | – |
